Measured values taken from the OligoGym collection.

Molecular target: TRIM23
Test: pooled miR-30 sensor sort-seq; sequence = guide strand
Conditions: shRNA
Further: reference of the scale not given here.

Sequence	sensor-assay potency score (higher = more potent)
TAGTTTGACAACCTTCTTCCAA	-0.272
TATCTAAAATTGATGCTCGGAT	-0.778
TACAACAAACACAACAGCTTGA	0.537
TACATGTTCTGTGTGAGCCATT	-1.01
AACTCTACAATCATCCTGCTGC	0.546
TACTGAATGCTTGTGACCCTGG	0.0097
TTGTAGAATGAGTAACTTGAGA	-0.898
TAGAGGAACTCGCCTGTGCTTT	-1.17
TATGCACACAAACTACACCTGT	-0.275
TTTAACTTAAACAAGATAGTAG	0.417
TGCAACTTCTGTAAACTGCTGC	0.44
TTTGTTAGCAAAAATCAGGAGC	-0.0645
TTCTTCTGCAGCTCCATACTGA	-0.628
TAATCTGAGATTTCCTCTGTGA	0.349
AACTTCTGTAAACTGCTGCTGC	0.168
TTTCCGTTAACAACTTTGCAAG	-1.22
TCAGCTAGAGGAACTCGCCTGT	0.453
TTTTCCGTTAACAACTTTGCAA	-0.567
